Laboratory results as given in the supplement of paper PMC9694430.
Values joined by “and” are separate entries in the source; they are usually repeats but may differ in a detail not shown here. Equal entries are not always repeated.

Key:
Test in all cases: thermal shift delta Tm vs DMSO control; higher = stronger stabilization (binding)
Conditions in all cases: 12.5 µM; protein concentration 2 µM
LOC_OS01G01410-cb001 = test system: LOC_OS01G01410-cb001
In short: (§1)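 Rice kinase domain constructs were expressed in E. coli, purified, and tested by differential scanning fluorimetry with compound added in DMSO. Each well of a 96-well plate held 19.5 μl of 2 μM kinase in 100 mM potassium phosphate pH 7.5, 150 mM NaCl, 10% glycerol and 5 × SYPRO Orange, and fluorescence was read from 25°C to 95°C at 0.05°C/s. The melting temperature shift is the mean of triplicates, taken against protein with DMSO alone after Boltzmann fitting.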

LOC_OS01G02750-cb003 = test system: LOC_OS01G02750-cb003
In short: as §1

LOC_OS01G10900-cb004 = test system: LOC_OS01G10900-cb004
In short: as §1

LOC_OS01G13800-cb001 = test system: LOC_OS01G13800-cb001
In short: as §1

LOC_OS01G14860-cb001 = test system: LOC_OS01G14860-cb001
In short: as §1

LOC_OS01G21960-cb002 = test system: LOC_OS01G21960-cb002
In short: as §1

LOC_OS01G39600-cb002 = test system: LOC_OS01G39600-cb002
In short: as §1

LOC_OS01G48390-cb002 = test system: LOC_OS01G48390-cb002
In short: as §1

LOC_OS01G51400-cb002 = test system: LOC_OS01G51400-cb002
In short: as §1

LOC_OS01G52050-cb004 = test system: T1, LOC_OS01G52050-cb004
T1 sequence (whole entry): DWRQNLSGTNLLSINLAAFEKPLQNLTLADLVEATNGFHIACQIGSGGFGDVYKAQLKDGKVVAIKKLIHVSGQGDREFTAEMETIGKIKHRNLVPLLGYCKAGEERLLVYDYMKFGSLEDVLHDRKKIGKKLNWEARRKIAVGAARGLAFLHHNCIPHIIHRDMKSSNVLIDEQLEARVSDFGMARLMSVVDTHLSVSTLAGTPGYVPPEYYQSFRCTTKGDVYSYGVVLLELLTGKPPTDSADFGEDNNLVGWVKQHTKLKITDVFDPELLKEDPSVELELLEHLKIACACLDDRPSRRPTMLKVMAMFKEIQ
In short: as §1

SMILES	thermal shift delta Tm (LOC_OS01G01410-cb001)	thermal shift delta Tm (LOC_OS01G02750-cb003)	thermal shift delta Tm (LOC_OS01G10900-cb004)	thermal shift delta Tm (LOC_OS01G13800-cb001)	thermal shift delta Tm (LOC_OS01G14860-cb001)	thermal shift delta Tm (LOC_OS01G21960-cb002)	thermal shift delta Tm (LOC_OS01G39600-cb002)	thermal shift delta Tm (LOC_OS01G48390-cb002)	thermal shift delta Tm (LOC_OS01G51400-cb002)	thermal shift delta Tm (LOC_OS01G52050-cb004)
Cc1ccc(NC(=O)c2cccc(C(C)(C)C#N)c2)cc1Nc1ccc2ncn(C)c(=O)c2c1	0.91 °C	0.97 °C	0.69 °C	0.2 °C	0.47 °C	0.52 °C	0.04 °C	1.13 °C	0.61 °C	0.4 °C
COc1cc2ncnc(Nc3ccc(F)c(Cl)c3)c2cc1OCCCN1CCOCC1 [Gefitinib (ZD1839)]	1.27 °C	0.13 °C	3.7 °C	0.4 °C	0.18 °C	-0.07 °C	1.46 °C	2.87 °C	0.02 °C	0.77 °C
CC(C)N(CCC(=O)c1ccc2ccccc2c1)Cc1ccccc1	-0.06 °C	-5.16 °C	1.63 °C	-1.25 °C	-0.01 °C	0.24 °C	-2.79 °C	0.53 °C	-0.18 °C	-7.43 °C
Nc1ncc(-c2ccnc(Nc3ccncc3)n2)c(CC2CC2)n1	0.71 °C	1.52 °C	1.79 °C	0.81 °C	2.55 °C	0.87 °C	0.29 °C	0.57 °C	0.15 °C	0.96 °C
C[C@@H]1COCCN1c1cc(=O)n2c(n1)N(Cc1cncc(Cl)c1)[C@H](C(F)(F)F)CC2	0.21 °C	1.55 °C	0.48 °C	1.15 °C	0.32 °C	0.45 °C	0.34 °C	0.95 °C	0.31 °C	0.49 °C
Nc1nccc(Oc2ccc3c(C(=O)Nc4cccc(C(F)(F)F)c4)cccc3c2)n1	0.89 °C	1.42 °C	0.88 °C	1.39 °C	3.82 °C	1.43 °C	0.93 °C	1.13 °C	0.12 °C	1.04 °C
C[C@H]1[C@H](C)CC[C@]2(C(=O)O)CC[C@]3(C)C(=CC[C@@H]4[C@@]5(C)C[C@@H](O)[C@H](O)[C@@](C)(CO)[C@@H]5CC[C@]43C)[C@H]12 [Asiatic Acid]	0.45 °C	-0.18 °C	0.15 °C	1.17 °C	0.23 °C	0.75 °C	0.1 °C	0.45 °C	0.17 °C	0.2 °C
CS(=O)(=O)c1cccc(CNc2nc(Nc3ccc4c(c3)CCC(=O)N4)ncc2C(F)(F)F)c1	3.58 °C	3.6 °C	1.39 °C	-0.34 °C	3.83 °C	3.04 °C	7.76 °C	3.42 °C	2.2 °C	5.18 °C
CCCS(=O)(=O)Nc1ccc(F)c(C(=O)c2c[nH]c3ncc(Cl)cc23)c1F	2.48 °C	2.88 °C	1.45 °C	-0.05 °C	0.85 °C	0.52 °C	2.73 °C	3.29 °C	0.32 °C	1.3 °C
CN(C)S(=O)(=O)c1ccc2c(c1)/C(=C/c1cc3c([nH]1)CCCC3)C(=O)N2	0 °C	6.57 °C	2.65 °C	1.7 °C	1.95 °C	3.86 °C	3.22 °C	2.42 °C	3.07 °C	13 °C
O=C1NC(=O)C(c2cnc3ccccn23)=C1c1cn2c3c(cc(F)cc13)CN(C(=O)N1CCCCC1)CC2	0.36 °C	0.62 °C	0.19 °C	0.44 °C	4.55 °C	2.13 °C	5.95 °C	0.1 °C	0.37 °C	0.22 °C
CNC(=O)c1cc(Oc2ccc(NC(=O)Nc3ccc(Cl)c(C(F)(F)F)c3)cc2)ccn1 [Sorafenib]	1.65 °C	3.61 °C	1.53 °C	1.59 °C	4.41 °C	2.7 °C	1.52 °C	2.74 °C	0.71 °C	5.22 °C
Cc1cnc(NC(=O)Nc2cc(Br)c(C)cc2OC[C@@H]2CNCCO2)cn1	0.41 °C	0.39 °C	0.37 °C	-0.12 °C	0.81 °C	0.58 °C	0.24 °C	1.82 °C	0.02 °C	2.33 °C
O=C(NC1CCNCC1)c1n[nH]cc1NC(=O)c1c(Cl)cccc1Cl	0.79 °C and -0.04 °C	0.32 °C and 1.46 °C	0.21 °C and 0.72 °C	-0.01 °C and 1.05 °C	4.91 °C and 5.53 °C	0.86 °C and 0.55 °C	-0.04 °C and 0.17 °C	0.25 °C and 0.54 °C	-0.23 °C and 0.38 °C	-0.1 °C and 0.56 °C
CC1(C)CNc2cc(NC(=O)c3cccnc3NCc3ccncc3)ccc21 [Motesanib Diphosphate (AMG-706)]	1.13 °C	0.81 °C	0.63 °C	0.38 °C	0.51 °C	0.76 °C	-0.19 °C	0.41 °C	-0.07 °C	-0.22 °C
CC(=O)Nc1nc(C)c(-c2ccc(Cl)c(S(=O)(=O)NCCO)c2)s1	0.98 °C	1.63 °C	1.52 °C	0.63 °C	0.16 °C	1.07 °C	-0.18 °C	0.24 °C	0.16 °C	0.93 °C
COc1cc(OC)cc(-c2cc3cnc(N)nc3nc2NC(=O)NC(C)(C)C)c1	0.51 °C	1.48 °C	0.1 °C	0.07 °C	0.48 °C	0.33 °C	-0.76 °C	0.85 °C	0.05 °C	1.75 °C
CN1CCN(c2ccc3nc(-c4c(N)c5c(F)cccc5[nH]c4=O)[nH]c3c2)CC1 [Dovitinib (TKI258) Lactate]	5.96 °C	2.78 °C	4.81 °C	1.06 °C	2.06 °C	3.87 °C	4.79 °C	3.22 °C	1.02 °C	6.95 °C
Cc1ccc(S(=O)(=O)/C=C/C#N)cc1	-0.23 °C	-1.35 °C	-0.53 °C	-0.18 °C	-0.19 °C	0.75 °C	-1.97 °C	2.88 °C	0.21 °C	-1.44 °C
